Legend:
[1] = molecular target: T1, Muscle, skeletal receptor tyrosine-protein kinase (Homo sapiens) (UniProt O15146); conditions: at 1 µM
T1 sequence (whole entry): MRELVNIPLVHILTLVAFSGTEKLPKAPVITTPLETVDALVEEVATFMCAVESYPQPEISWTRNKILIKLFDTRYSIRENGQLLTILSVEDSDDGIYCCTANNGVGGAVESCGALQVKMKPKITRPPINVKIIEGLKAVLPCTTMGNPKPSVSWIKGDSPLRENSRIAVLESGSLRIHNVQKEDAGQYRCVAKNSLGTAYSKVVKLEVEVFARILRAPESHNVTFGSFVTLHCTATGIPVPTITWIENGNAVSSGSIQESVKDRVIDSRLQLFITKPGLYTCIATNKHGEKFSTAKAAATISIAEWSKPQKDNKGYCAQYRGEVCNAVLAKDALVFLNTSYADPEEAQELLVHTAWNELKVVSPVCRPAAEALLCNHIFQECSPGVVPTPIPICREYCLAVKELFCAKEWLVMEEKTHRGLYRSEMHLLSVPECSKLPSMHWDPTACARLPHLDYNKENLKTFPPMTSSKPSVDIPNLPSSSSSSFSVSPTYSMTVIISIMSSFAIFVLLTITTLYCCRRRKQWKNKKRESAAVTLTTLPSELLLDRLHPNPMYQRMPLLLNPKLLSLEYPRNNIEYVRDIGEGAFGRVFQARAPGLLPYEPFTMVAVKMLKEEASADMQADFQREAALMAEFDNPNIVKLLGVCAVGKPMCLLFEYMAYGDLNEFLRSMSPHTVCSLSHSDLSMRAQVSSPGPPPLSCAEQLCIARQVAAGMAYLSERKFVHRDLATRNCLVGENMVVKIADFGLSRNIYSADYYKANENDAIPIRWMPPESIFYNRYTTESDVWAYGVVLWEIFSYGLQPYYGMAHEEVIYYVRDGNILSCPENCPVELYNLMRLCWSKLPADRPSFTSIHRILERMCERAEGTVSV

[2] = molecular target: T1, Muscle, skeletal receptor tyrosine-protein kinase (Homo sapiens); conditions: at 10 µM
[3] = molecular target: T2, Serine/threonine-protein kinase Nek11 (Homo sapiens) (UniProt Q8NG66); conditions: at 1 µM
T2 sequence (whole entry): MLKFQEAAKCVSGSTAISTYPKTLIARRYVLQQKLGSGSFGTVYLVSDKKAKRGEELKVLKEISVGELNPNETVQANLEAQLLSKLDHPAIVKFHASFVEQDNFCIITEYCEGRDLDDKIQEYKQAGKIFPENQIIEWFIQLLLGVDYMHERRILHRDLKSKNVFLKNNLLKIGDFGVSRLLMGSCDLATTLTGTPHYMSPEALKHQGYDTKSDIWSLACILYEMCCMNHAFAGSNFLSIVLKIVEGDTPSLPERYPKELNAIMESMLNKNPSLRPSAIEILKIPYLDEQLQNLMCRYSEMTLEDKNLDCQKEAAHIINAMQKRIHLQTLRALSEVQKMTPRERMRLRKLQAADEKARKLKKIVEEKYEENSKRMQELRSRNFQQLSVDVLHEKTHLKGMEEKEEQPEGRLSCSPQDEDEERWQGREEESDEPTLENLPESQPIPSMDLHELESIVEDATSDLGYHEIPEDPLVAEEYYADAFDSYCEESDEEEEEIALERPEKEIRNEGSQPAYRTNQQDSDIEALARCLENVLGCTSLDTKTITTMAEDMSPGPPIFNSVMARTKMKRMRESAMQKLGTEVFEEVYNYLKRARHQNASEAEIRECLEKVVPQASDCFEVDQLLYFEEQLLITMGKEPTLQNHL

[4] = molecular target: T2, Serine/threonine-protein kinase Nek11 (Homo sapiens); conditions: at 10 µM
[5] = molecular target: T3, Serine/threonine-protein kinase Nek3 (Homo sapiens) (UniProt P51956); conditions: at 1 µM
T3 sequence (whole entry): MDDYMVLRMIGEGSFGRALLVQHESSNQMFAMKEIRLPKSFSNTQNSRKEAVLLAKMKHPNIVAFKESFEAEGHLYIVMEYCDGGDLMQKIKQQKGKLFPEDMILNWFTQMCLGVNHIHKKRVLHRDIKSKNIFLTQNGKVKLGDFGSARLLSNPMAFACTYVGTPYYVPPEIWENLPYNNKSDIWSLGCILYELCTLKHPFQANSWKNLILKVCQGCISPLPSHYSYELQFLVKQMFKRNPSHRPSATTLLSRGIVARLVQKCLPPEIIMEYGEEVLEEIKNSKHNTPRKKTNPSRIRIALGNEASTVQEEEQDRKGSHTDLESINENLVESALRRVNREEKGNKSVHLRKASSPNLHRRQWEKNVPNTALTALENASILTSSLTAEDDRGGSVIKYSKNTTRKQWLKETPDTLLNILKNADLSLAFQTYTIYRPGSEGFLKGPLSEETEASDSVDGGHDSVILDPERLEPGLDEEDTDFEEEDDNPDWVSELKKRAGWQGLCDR

[6] = molecular target: Serine/threonine-protein kinase tousled-like 2 (Homo sapiens) (UniProt Q86UE8); conditions: at 1 µM
Serine/threonine-protein kinase tousled-like 2 (Homo sapiens), sequence (Q86UE8 whole entry, looked up): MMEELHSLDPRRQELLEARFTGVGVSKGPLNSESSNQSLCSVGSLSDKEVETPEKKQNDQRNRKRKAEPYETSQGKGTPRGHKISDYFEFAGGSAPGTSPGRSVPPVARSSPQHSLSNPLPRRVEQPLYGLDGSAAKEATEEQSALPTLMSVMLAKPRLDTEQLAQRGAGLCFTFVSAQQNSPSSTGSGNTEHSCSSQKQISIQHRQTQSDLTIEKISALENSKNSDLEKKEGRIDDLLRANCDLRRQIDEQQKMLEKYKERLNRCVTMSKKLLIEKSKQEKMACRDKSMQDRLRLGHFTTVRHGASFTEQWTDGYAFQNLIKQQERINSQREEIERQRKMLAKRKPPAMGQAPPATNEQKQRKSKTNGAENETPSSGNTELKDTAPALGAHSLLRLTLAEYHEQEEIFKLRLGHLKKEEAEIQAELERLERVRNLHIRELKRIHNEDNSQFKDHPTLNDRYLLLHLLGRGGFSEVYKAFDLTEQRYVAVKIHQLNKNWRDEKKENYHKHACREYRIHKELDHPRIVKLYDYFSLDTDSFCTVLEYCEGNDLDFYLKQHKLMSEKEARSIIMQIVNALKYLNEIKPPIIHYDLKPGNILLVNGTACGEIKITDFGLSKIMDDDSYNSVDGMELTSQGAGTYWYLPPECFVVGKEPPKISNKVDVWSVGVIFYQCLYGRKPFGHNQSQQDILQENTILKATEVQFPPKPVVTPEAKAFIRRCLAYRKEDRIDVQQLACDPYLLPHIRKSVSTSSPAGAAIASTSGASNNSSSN

[7] = molecular target: Serine/threonine-protein kinase tousled-like 2 (Homo sapiens) (UniProt Q86UE8); conditions: at 10 µM
[8] = molecular target: T4, Testis-specific serine/threonine-protein kinase 1 (Homo sapiens) (UniProt Q9BXA7); conditions: at 1 µM
T4 sequence (whole entry): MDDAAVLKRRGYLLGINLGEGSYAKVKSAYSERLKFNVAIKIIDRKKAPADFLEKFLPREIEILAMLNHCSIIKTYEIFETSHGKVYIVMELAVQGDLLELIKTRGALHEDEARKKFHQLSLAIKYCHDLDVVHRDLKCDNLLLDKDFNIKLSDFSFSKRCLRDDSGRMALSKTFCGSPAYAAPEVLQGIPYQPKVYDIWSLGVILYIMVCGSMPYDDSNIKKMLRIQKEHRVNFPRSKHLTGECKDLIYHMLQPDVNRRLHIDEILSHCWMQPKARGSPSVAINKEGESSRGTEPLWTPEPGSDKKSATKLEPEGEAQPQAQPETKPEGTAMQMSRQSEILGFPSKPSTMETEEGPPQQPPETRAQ

[9] = molecular target: T4, Testis-specific serine/threonine-protein kinase 1 (Homo sapiens); conditions: at 10 µM
[10] = molecular target: T5, Tyrosine-protein kinase Tec (Homo sapiens) (UniProt P42680); conditions: at 1 µM
T5 sequence (whole entry): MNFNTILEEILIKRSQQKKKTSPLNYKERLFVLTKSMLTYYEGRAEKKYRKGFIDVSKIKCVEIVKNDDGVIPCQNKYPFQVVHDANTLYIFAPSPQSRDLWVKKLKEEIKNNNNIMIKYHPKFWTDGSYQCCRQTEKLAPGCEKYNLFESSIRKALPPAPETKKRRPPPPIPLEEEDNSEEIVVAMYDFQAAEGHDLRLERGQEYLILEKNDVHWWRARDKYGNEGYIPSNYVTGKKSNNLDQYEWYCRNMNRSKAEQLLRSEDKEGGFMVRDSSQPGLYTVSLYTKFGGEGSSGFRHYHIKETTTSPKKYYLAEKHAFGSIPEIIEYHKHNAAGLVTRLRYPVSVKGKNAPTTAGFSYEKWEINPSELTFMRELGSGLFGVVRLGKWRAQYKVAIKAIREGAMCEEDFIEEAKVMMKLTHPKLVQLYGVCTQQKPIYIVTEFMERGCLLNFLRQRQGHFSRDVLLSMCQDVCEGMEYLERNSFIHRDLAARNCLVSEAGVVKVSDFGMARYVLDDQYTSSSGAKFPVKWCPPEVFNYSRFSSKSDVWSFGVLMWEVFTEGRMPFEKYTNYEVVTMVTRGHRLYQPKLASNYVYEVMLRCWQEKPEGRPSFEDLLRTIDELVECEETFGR

[11] = molecular target: T5, Tyrosine-protein kinase Tec (Homo sapiens); conditions: at 10 µM
[12] = molecular target: High affinity nerve growth factor receptor (Homo sapiens) (UniProt P04629); conditions: at 1 µM
High affinity nerve growth factor receptor (Homo sapiens), sequence (P04629 33-796 limits assumed): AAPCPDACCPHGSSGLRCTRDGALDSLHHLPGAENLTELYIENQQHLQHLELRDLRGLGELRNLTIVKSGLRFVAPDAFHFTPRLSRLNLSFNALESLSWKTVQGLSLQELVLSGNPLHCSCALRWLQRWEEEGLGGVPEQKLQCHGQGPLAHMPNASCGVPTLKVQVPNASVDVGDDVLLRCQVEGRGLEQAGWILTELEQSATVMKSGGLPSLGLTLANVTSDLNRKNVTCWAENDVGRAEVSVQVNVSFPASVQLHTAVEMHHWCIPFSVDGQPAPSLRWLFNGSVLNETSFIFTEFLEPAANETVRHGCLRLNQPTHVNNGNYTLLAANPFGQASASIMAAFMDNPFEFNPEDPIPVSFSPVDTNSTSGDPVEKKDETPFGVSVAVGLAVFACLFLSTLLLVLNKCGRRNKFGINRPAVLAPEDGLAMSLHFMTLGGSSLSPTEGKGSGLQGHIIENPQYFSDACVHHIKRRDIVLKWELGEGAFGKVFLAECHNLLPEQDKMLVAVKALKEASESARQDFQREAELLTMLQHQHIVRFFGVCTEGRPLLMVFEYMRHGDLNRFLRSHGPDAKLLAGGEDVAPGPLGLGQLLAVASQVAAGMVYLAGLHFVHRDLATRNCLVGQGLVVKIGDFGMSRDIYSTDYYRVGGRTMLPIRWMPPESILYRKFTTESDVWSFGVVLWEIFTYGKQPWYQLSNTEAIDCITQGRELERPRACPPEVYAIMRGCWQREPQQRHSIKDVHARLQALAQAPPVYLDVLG

[13] = molecular target: High affinity nerve growth factor receptor (Homo sapiens) (UniProt P04629); conditions: at 10 µM
[14] = molecular target: BDNF/NT-3 growth factors receptor (Homo sapiens) (UniProt Q16620); conditions: at 1 µM
BDNF/NT-3 growth factors receptor (Homo sapiens), sequence (Q16620 32-822 limits assumed): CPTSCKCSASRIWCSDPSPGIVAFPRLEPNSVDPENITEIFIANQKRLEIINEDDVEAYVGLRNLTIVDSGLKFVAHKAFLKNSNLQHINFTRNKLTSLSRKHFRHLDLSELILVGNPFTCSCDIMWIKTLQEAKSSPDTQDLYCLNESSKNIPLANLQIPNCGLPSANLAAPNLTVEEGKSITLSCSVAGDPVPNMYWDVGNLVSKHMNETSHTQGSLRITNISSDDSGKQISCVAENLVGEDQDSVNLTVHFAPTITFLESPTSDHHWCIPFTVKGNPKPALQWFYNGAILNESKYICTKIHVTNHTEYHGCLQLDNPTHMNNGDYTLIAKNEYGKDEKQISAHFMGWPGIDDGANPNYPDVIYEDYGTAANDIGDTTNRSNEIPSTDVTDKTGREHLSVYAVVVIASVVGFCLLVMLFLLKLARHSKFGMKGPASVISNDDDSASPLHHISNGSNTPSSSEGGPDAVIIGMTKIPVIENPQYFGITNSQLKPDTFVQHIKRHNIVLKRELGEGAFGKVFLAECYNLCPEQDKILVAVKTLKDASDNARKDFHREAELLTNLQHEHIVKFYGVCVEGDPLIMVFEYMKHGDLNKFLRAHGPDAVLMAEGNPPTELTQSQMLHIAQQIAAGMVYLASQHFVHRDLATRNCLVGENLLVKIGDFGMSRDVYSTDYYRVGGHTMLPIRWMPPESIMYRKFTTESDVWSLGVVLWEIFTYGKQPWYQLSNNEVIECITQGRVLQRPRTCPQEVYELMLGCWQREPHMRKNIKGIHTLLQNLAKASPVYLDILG

[15] = molecular target: T6, Serine/threonine-protein kinase Nek2 (Homo sapiens) (UniProt P51955); conditions: at 1 µM
T6 sequence (whole entry): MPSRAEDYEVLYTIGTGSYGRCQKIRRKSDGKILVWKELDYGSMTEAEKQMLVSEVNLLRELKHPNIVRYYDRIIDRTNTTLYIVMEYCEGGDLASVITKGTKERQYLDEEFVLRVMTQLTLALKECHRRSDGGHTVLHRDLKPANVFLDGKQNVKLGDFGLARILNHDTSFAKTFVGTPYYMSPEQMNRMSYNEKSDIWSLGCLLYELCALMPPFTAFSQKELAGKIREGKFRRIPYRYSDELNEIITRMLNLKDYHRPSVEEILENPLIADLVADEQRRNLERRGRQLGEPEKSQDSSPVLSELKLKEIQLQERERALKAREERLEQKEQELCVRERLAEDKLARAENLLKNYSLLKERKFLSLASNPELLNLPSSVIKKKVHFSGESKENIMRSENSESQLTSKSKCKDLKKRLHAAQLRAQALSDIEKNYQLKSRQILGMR

[16] = molecular target: T6, Serine/threonine-protein kinase Nek2 (Homo sapiens); conditions: at 10 µM
[17] = molecular target: T3, Serine/threonine-protein kinase Nek3 (Homo sapiens); conditions: at 10 µM
[18] = molecular target: T7, Testis-specific serine/threonine-protein kinase 2 (Homo sapiens) (UniProt Q96PF2); conditions: at 10 µM
T7 sequence (whole entry): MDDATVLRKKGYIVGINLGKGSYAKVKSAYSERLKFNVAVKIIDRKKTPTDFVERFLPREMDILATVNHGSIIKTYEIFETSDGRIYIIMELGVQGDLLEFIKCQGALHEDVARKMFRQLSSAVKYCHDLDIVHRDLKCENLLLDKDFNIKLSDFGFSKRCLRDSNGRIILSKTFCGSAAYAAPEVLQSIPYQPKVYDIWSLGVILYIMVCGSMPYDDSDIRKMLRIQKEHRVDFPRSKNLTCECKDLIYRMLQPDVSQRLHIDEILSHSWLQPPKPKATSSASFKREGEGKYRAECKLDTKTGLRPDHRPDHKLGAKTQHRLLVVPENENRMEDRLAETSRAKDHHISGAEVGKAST

[19] = molecular target: Angiopoietin-1 receptor (Homo sapiens) (UniProt Q02763); conditions: at 1 µM
Angiopoietin-1 receptor (Homo sapiens), sequence (Q02763 whole entry): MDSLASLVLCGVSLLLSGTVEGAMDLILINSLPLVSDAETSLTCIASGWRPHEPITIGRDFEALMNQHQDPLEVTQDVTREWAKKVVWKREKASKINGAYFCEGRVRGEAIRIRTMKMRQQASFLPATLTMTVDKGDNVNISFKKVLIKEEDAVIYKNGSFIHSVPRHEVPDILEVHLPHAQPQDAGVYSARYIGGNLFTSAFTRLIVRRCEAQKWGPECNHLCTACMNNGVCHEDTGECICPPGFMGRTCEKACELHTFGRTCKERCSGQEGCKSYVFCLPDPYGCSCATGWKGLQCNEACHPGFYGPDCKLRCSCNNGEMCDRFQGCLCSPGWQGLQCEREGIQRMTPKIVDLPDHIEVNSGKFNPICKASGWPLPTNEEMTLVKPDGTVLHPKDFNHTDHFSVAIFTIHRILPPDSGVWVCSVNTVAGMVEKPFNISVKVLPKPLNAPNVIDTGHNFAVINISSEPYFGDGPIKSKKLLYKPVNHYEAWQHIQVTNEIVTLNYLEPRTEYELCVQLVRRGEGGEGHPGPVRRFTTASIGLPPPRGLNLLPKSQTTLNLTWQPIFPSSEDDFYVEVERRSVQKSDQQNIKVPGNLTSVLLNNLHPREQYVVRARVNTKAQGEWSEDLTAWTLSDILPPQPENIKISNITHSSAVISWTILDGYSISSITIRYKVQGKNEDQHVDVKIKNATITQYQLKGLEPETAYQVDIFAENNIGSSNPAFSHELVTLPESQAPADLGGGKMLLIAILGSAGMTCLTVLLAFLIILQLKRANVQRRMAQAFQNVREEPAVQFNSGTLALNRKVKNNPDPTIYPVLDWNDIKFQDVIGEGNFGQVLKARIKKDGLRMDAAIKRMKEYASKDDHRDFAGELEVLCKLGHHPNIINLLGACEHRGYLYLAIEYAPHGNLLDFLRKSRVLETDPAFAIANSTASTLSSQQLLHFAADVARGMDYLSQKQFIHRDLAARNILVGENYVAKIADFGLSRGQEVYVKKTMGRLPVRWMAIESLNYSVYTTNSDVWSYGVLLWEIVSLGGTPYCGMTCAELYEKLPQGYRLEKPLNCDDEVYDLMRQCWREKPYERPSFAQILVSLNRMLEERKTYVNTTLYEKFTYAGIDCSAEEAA

[20] = molecular target: Angiopoietin-1 receptor (Homo sapiens) (UniProt Q02763); conditions: at 10 µM

SMILES | residual activity [1] [%] | residual activity [2] [%] | residual activity [3] [%] | residual activity [4] [%] | residual activity [5] [%] | residual activity [6] [%] | residual activity [7] [%] | residual activity [8] [%] | residual activity [9] [%] | residual activity [10] [%] | residual activity [11] [%] | residual activity [12] [%] | residual activity [13] [%] | residual activity [14] [%] | residual activity [15] [%] | residual activity [16] [%] | residual activity [17] [%] | residual activity [18] [%] | residual activity [19] [%] | residual activity [20] [%]
O=C1Nc2ccccc2/C1=C1/Nc2ccccc2/C1=N\OCCC(O)CO (configuration not stated) | 20 | 3 | 41 | 35 | 71 | 38 | 6 | 75 | 69 | 47 | 8 | -1 | 0 | -2 |  |  |  |  |  | 
CC(=O)c1ccc(N2CCOCC2)cc1O | 105 | 81 |  |  |  | 103 | 95 | 98 | 94 | 104 | 91 |  |  | 84 | 84 | 104 | 77 | 104 | 79 | 83
CNc1cc2c(Nc3cccc(Br)c3)ncnc2cn1 | 105 | 93 | 109 | 103 | 106 | 99 | 93 | 93 | 90 | 96 | 52 | 69 | 53 | 64 | 78 | 109 | 63 | 103 | 90 | 89
COc1ccc(CNc2nc(N(CCO)CCO)nc3c2ncn3C(C)C)cc1 | 86 | 73 | 53 | 64 | 71 | 83 | 85 | 86 | 70 | 103 | 79 | 75 | 56 | 72 | 90 | 85 | 90 | 87 | 101 | 80
Cn1cnc2cc3c(Nc4cccc(Br)c4)ncnc3cc21 | 104 | 85 | 89 | 106 | 111 | 103 | 92 | 99 | 96 | 82 | 73 | 87 | 82 | 107 | 87 | 109 | 74 | 106 | 74 | 34
Ic1cccc(CSc2nnc(-c3ccncc3)o2)c1 | 74 | 59 | 103 | 102 | 84 | 83 | 83 | 78 | 86 | 90 | 64 | 87 | 64 | 32 | 88 | 89 | 84 | 82 | 104 | 84
Cc1cncc2cccc(S(=O)(=O)N3CCCN(C(=O)CN)C[C@H]3C)c12 | 90 | 67 | 88 | 86 |  |  | 82 | 95 | 79 | 100 | 77 | 64 | -1 |  | 78 | 92 |  | 94 | 78 | 40
CCN(CC)C(=O)c1ccc(Nc2nc(OCC3CCCCC3)c3nc[nH]c3n2)cc1 | 32 | 4 | 67 | 41 | 47 |  |  | 14 | 2 | 24 | 2 | 8 | 0 | 36 | 68 | 11 | 18 | 14 |  | 8

— ChEMBL document CHEMBL2218924, “A broad activity screen in support of a chemogenomic map for kinase signalling research and drug discovery” (Biochem J, 2013)
